Laboratory results: the supplement of paper PMC8975748
Structures can show the parent of a compound that is named as a salt. ± gives the standard deviation of the averaged measurements.

Columns and labels:
[1] = test system: Saccharomyces cerevisiae BY4741 SeMeCo community; assay: mean cell size (pixel area) (pixels); higher = larger cells; settings: 10 µM; 24 h; SM minimal medium
In short: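 A four-plasmid fluorescent Saccharomyces cerevisiae BY4741 community was tested; each plasmid complements one auxotrophy and carries a fluorescent marker. An overnight preculture at OD600 = 1.0 was diluted to OD600 = 0.3, and 70 µl was added to 384-well plates acoustically predosed with drug (final 10 µM) in SM medium for 24 h. Cells were fixed with paraformaldehyde and imaged by automated confocal microscopy, with analysis in Harmony. Mean cell pixel area per well is averaged over 3 replicates. Same SeMeCo high-content imaging drug screen: Selleck FDA-approved drugs at 10 µM, 24 h in SM medium, 384-well plates, 3 replicates.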

[2] = test system: Saccharomyces cerevisiae BY4741 SeMeCo community; assay: z-score of prototroph abundance vs DMSO median; higher = larger share of this subpopulation than in DMSO controls; settings: 10 µM; 24 h; SM minimal medium; subpopulation (auxotrophy): Prototroph
In short: (§1)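 A Saccharomyces cerevisiae BY4741 community carried four plasmids, each restoring one auxotrophy and encoding a distinct fluorescent protein. It was pre-grown overnight to OD600 1.0, diluted to 0.3, and 70 µl was added to 384-well plates acoustically predosed with library drugs (10 µM final), then grown 24 h in minimal SM medium. Cells were paraformaldehyde-fixed and imaged by automated confocal microscopy, with single-auxotroph fluorescent strains setting thresholds and autofluorescence correction. Each subpopulation's abundance was scored as a z-score against the vehicle-well median.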

[3] = test system: Saccharomyces cerevisiae BY4741 SeMeCo community; assay: z-score of subpopulation abundance vs DMSO median, subpopulation auxotrophic for M; higher = larger share of this subpopulation than in DMSO controls; settings: 10 µM; 24 h; SM minimal medium; subpopulation (auxotrophy): M
In short: as §1

[4] = test system: Saccharomyces cerevisiae BY4741 SeMeCo community; assay: z-score of subpopulation abundance vs DMSO median, subpopulation auxotrophic for L; higher = larger share of this subpopulation than in DMSO controls; settings: 10 µM; 24 h; SM minimal medium; subpopulation (auxotrophy): L
In short: as §1

[5] = test system: Saccharomyces cerevisiae BY4741 SeMeCo community; assay: z-score of subpopulation abundance vs DMSO median, subpopulation auxotrophic for U; higher = larger share of this subpopulation than in DMSO controls; settings: 10 µM; 24 h; SM minimal medium; subpopulation (auxotrophy): U
In short: as §1

[6] = test system: Saccharomyces cerevisiae BY4741 SeMeCo community; assay: z-score of subpopulation abundance vs DMSO median, subpopulation auxotrophic for H; higher = larger share of this subpopulation than in DMSO controls; settings: 10 µM; 24 h; SM minimal medium; subpopulation (auxotrophy): H
In short: as §1

[7] = test system: Saccharomyces cerevisiae BY4741 SeMeCo community; assay: z-score of subpopulation abundance vs DMSO median, subpopulation auxotrophic for HM; higher = larger share of this subpopulation than in DMSO controls; settings: 10 µM; 24 h; SM minimal medium; subpopulation (auxotrophy): HM
In short: as §1

[8] = test system: Saccharomyces cerevisiae BY4741 SeMeCo community; assay: z-score of subpopulation abundance vs DMSO median, subpopulation auxotrophic for HU; higher = larger share of this subpopulation than in DMSO controls; settings: 10 µM; 24 h; SM minimal medium; subpopulation (auxotrophy): HU
In short: as §1

[9] = test system: Saccharomyces cerevisiae BY4741 SeMeCo community; assay: z-score of subpopulation abundance vs DMSO median, subpopulation auxotrophic for UM; higher = larger share of this subpopulation than in DMSO controls; settings: 10 µM; 24 h; SM minimal medium; subpopulation (auxotrophy): UM
In short: as §1

[10] = test system: Saccharomyces cerevisiae BY4741 SeMeCo community; assay: z-score of subpopulation abundance vs DMSO median, subpopulation auxotrophic for HL; higher = larger share of this subpopulation than in DMSO controls; settings: 10 µM; 24 h; SM minimal medium; subpopulation (auxotrophy): HL
In short: as §1

[11] = test system: Saccharomyces cerevisiae BY4741 SeMeCo community; assay: z-score of subpopulation abundance vs DMSO median, subpopulation auxotrophic for HLU; higher = larger share of this subpopulation than in DMSO controls; settings: 10 µM; 24 h; SM minimal medium; subpopulation (auxotrophy): HLU
In short: as §1

[12] = test system: Saccharomyces cerevisiae BY4741 SeMeCo community; assay: z-score of subpopulation abundance vs DMSO median, subpopulation auxotrophic for HLM; higher = larger share of this subpopulation than in DMSO controls; settings: 10 µM; 24 h; SM minimal medium; subpopulation (auxotrophy): HLM
In short: as §1

[13] = test system: Saccharomyces cerevisiae BY4741 SeMeCo community; assay: z-score of subpopulation abundance vs DMSO median, subpopulation auxotrophic for HUM; higher = larger share of this subpopulation than in DMSO controls; settings: 10 µM; 24 h; SM minimal medium; subpopulation (auxotrophy): HUM
In short: as §1

[14] = test system: Saccharomyces cerevisiae BY4741 SeMeCo community; assay: z-score of subpopulation abundance vs DMSO median, subpopulation auxotrophic for LUM; higher = larger share of this subpopulation than in DMSO controls; settings: 10 µM; 24 h; SM minimal medium; subpopulation (auxotrophy): LUM
In short: as §1

[15] = test system: Saccharomyces cerevisiae BY4741 SeMeCo community; assay: z-score of subpopulation abundance vs DMSO median, subpopulation auxotrophic for HLUM; higher = larger share of this subpopulation than in DMSO controls; settings: 10 µM; 24 h; SM minimal medium; subpopulation (auxotrophy): HLUM
In short: as §1

[16] = test system: Saccharomyces cerevisiae BY4741 SeMeCo community; assay: z-score of subpopulation abundance vs DMSO median, subpopulation auxotrophic for LM; higher = larger share of this subpopulation than in DMSO controls; settings: 10 µM; 24 h; SM minimal medium; subpopulation (auxotrophy): LM
In short: as §1

SMILES | mean cell size [1] | z-score of prototroph abundance [2] | z-score of subpopulation abundance [3] | z-score of subpopulation abundance [4] | z-score of subpopulation abundance [5] | z-score of subpopulation abundance [6] | z-score of subpopulation abundance [7] | z-score of subpopulation abundance [8] | z-score of subpopulation abundance [9] | z-score of subpopulation abundance [10] | z-score of subpopulation abundance [11] | z-score of subpopulation abundance [12] | z-score of subpopulation abundance [13] | z-score of subpopulation abundance [14] | z-score of subpopulation abundance [15] | z-score of subpopulation abundance [16]
CC(=O)Oc1ccc(C(=C2CCCCC2)c2ccc(OC(C)=O)cc2)cc1 [Cyclofenil] | 12.3 ± 0.17 | 0.79 | -1.19 | -0.27 | 0.16 | -0.22 | -0.93 | -0.3 | -0.03 | 0.25 | -0.23 | 0.41 | -0.46 | -0.06 | -0.2 | –
C[N+]1(C)[C@@H]2C[C@@H](OC(=O)C(O)(c3cccs3)c3cccs3)C[C@H]1[C@@H]1O[C@@H]12 [Tiotropium Bromide hydrate] | 12.5 ± 0.25 | – | 0.04 | -0.76 | 0.36 | – | -0.06 | -0.66 | 0.07 | – | -0.81 | -0.78 | -0.43 | -0.67 | – | -0.42
CCN(Cc1ccncc1)C(=O)C(CO)c1ccccc1 (stereo unspecified) [Tropicamide] | – | -0.08 | -0.16 | 0.34 | 0.43 | -0.6 | -0.12 | – | 0.23 | 0.16 | 0.42 | -0.45 | 0.16 | 0 | 0.01 | 0.83
CN(C)c1cc(NC(=O)CNC(C)(C)C)c(O)c2c1CC1CC3C(N(C)C)C(=O)C(C(N)=O)=C(O)C3(O)C(=O)C1=C2O (stereo unspecified) [Tigecycline] | – | 0.44 | -1.16 | -1.67 | 0.22 | 0.59 | -0.15 | 1.34 | -0.23 | -0.79 | -0.27 | 0.02 | -0.19 | -0.85 | -0.04 | -0.64
O=C(CCCN1CC=C(n2c(=O)[nH]c3ccccc32)CC1)c1ccc(F)cc1 [Droperidol] | 12.61 ± 0.072 | -0.55 | 0.67 | 0.41 | 0.1 | – | 0.2 | -0.11 | 0.62 | 0.21 | -0.09 | 0.63 | – | 0.57 | 0.59 | 0.69
COC(=O)C1=C(C)NC(C)=C(C(=O)OCCN2CCN(C(c3ccccc3)c3ccccc3)CC2)C1c1cccc([N+](=O)[O-])c1 (stereo unspecified) [Manidipine 2HCl] | – | -1.31 | 2.89 | 0.47 | -1.31 | 1.78 | 2.87 | 0.05 | -0.8 | 2.26 | 0.54 | 1.42 | 1.21 | 0.89 | 0.77 | 2.4
CCc1c(C)[nH]c2c1C(=O)C(CN1CCOCC1)CC2 (stereo unspecified) [Molindone hydrochloride] | 12.2 ± 0.13 | 0.46 | -0.61 | 0.73 | -0.6 | -0.43 | -0.54 | -0.73 | -0.67 | 0.22 | 0.45 | -0.03 | -0.76 | – | 0.04 | -0.16
O=C1CN(/N=C/c2ccc([N+](=O)[O-])o2)C(=O)N1 [Nitrofurantoin] | 12.47 ± 0.1 | 0.19 | 0.84 | -0.13 | – | -0.05 | -0.67 | -0.72 | 0.27 | 0.1 | -0.69 | -0.2 | -0.82 | -0.21 | -0.04 | –
C1CCN2C[C@@H]3C[C@@H](CN4CCCC[C@@H]34)[C@H]2C1 [(-)-Sparteine Sulfate] | 12.2 ± 0.3 | 0.31 | -0.03 | -0.01 | -0.7 | 1.38 | 0.08 | – | 0.01 | 1.4 | -0.52 | -0.86 | 0.1 | – | -0.92 | -0.13
CN(C)CCn1nnnc1SCC1=C(C(=O)O)N2C(=O)[C@@H](NC(=O)Cc3csc(N)n3)[C@H]2SC1 [Cefotiam hydrochloride] | 12.24 ± 0.031 | -1.4 | 1.1 | 1.99 | – | 1.72 | 1.4 | 0.76 | 1.04 | 1.92 | 1.21 | 0.75 | – | 1.11 | 0.99 | 1.06
Cc1cc(C)nc(NS(=O)(=O)c2ccc(N)cc2)n1 [Sulfamethazine] | – | – | 0.92 | 0.4 | – | 0.21 | 0.43 | -0.43 | -0.43 | -0.28 | 0.31 | 0.59 | -0.1 | -0.16 | – | 0.84
Clc1ccc2c(N3CCN(CCCN4CCN(c5ccnc6cc(Cl)ccc56)CC4)CC3)ccnc2c1 [Piperaquine phosphate] | 12.2 ± 0.16 | -0.69 | 1.85 | 0.02 | 0.1 | 0.23 | 1.16 | -0.29 | – | -0.1 | 0.33 | 0.63 | -0.06 | -0.03 | 0.31 | –
CCOC(=O)C1=C(COCCN)NC(C)=C(C(=O)OC)[C@@H]1c1ccccc1Cl [Levamlodipine] | – | 3.33 | 5.72 | 1.13 | -7.34 | 2.66 | – | -6.75 | -8.09 | 2.19 | -3.25 | 1.82 | -5.45 | -4.52 | -1.12 | –
COC(=O)C1=C(C)NC(C)=C(C(=O)OC2CCCN(Cc3ccccc3)C2)C1c1cccc([N+](=O)[O-])c1 (stereo unspecified) [Benidipine HCl] | 12.4 ± 0.23 | – | 0.13 | 1.12 | – | 0.92 | 0.86 | -0.01 | – | 1.55 | 0.26 | 0.06 | 0.12 | 0.29 | -0.21 | 1.8
NS(=O)(=O)Cc1noc2ccccc12 [Zonisamide] | 12.4 ± 0.24 | -0.82 | 0.41 | 1.91 | -0.42 | 0.46 | 0.69 | -0.35 | -0.04 | – | 1.02 | 1.38 | – | – | – | 1.13
